ALOX12 inh: ALOX12 (human) lipoxygenase inhibition; purified 12hLO, xylenol orange hydroperoxide absorbance; Potency, µM (titrated, usually from 108 µM), for inactives: top-dose activity change, negative = inhibition, usual class: inhibitors; 580,000 tested, 1.1% active; AID 1671190; P18054; also: % is scaled to controls: 0 for no effect and ±100 for the full control effect
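Purified human 12hLO (150 nM final) in 25 mM Hepes, 0.01% Triton X-100, pH 7.0 was preincubated 15 min at room temperature with compound. Then 40 uM arachidonic acid was added, 30 min. Hydroperoxide was read by Fe-XO absorbance ratio 573/405 nm.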
G9a inh: blocks human histone lysine methyltransferase G9a; Q96KQ7; G9a H3K9 monomethylation, AlphaScreen, 2 h; Potency, µM (titrated, usually from 102 µM), for inactives: at the top dose activity, negative = inhibition, actives largely listed as inhibitors; 350,000 tested, 8.8% active; AID 504332; also: % is scaled to controls: 0 for no effect and ±100 for the full control effect; nearly all actives have a fitted effect of over 75% in size
Target sequence (Q96KQ7 913-1193 limits assumed): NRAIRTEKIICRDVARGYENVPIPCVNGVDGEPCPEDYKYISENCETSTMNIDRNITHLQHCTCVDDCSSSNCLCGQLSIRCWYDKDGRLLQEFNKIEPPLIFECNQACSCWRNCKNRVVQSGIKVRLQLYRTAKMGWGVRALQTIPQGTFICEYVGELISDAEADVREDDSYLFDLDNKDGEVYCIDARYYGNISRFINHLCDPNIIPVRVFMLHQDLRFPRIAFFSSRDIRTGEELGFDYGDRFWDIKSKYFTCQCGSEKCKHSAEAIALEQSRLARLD
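AlphaScreen detection with an anti-monomethyl H3K9 antibody quantified product after a 2 h room-temperature reaction containing 500 nM biotinylated H3K9 peptide, 20 µM SAM and 20 nM enzyme, which had been preincubated 15 min with compound.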
VDR inh: vitamin D3 receptor (human) inhibition; VDR-SRC2-3 peptide fluorescence polarization, 2 h; Potency, µM, for inactives: max response, negative = inhibition, actives largely listed as inhibitors; 400,000 tested, 0.93% active; also: % is scaled to controls: 0 for no effect and ±100 for the full control effect
Target sequence (P11473 whole entry, looked up): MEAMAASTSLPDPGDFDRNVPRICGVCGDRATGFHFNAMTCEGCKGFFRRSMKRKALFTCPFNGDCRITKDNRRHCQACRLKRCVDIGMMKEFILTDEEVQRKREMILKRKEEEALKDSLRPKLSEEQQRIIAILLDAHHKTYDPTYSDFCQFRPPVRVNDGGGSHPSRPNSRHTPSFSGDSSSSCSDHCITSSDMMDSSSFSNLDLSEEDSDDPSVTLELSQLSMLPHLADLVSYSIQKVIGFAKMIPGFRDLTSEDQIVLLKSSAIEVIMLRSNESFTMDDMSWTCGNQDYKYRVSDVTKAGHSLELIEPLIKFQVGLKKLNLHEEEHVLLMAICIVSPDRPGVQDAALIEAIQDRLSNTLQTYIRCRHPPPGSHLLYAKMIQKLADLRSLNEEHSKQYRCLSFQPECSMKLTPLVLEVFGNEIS
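Reagent solutions, kept cold and dark, are dispensed first; compounds are then pinned in at 23 nl, plates briefly spun, and incubated 2 h at ambient temperature. Inhibition of VDR–SRC2-3 peptide binding is read by fluorescence polarization.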
Sfp inh: blocks B. subtilis Sfp PPTase activity; Q9F4F7; Biochemical Sfp PPTase activity, qHTS; Potency, µM, for the others: largest response in the series, negative = inhibition, hits mostly inhibitors; 310,000 tested, 3.5% active;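 also: the enzyme is Sfp with the accession as filed and its product quenches rhodamine fluorescence; 0% = enzyme reaction without inhibitor and -100% = no enzyme wells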
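Fluorescence-quenching assay with 15 nM Sfp, 5 uM rhodamine-CoA and 12.5 uM BHQ-2-labelled ybbR peptide in pH 7.6 Hepes/MgCl2 buffer. Enzyme was pre-incubated with compound for 15 min at room temperature. Rate was taken from the 30-min fluorescence change (525/598 nm).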
GRP78 ERSR act: ER stress response induction in glioma. U87-MG GRP78 promoter luciferase reporter, 16 h. Potency, µM, for the others: at the top dose activation, hits mostly activators. 420,000 tested, 0.02% active; also: series mostly up to about 76 µM; % of control where 0% means no effect; nearly all actives have a fitted effect of over 35% in size
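Stably transfected U87-MG human glioma cells carrying a GRP78-based luminescent sensor were seeded at 1000 cells/well, pin-dosed with compounds and incubated 16 h. Luciferase reagent was then added, and end-point luminescence was read after 10 min at room temperature.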
Active calls of the source: *; ? = inconclusive; / = no result shown; [ ] = another dose, or the depositor's remark. Only a selection was taken, and hits are over-represented in it overall. Calls follow the shape of the dose curve; as a rule, active = well fitted curve in the direction sought with a large enough effect; inconclusive = small, poorly fitted or top-dose-only effect, or another doubt; inactive = no such curve, though single readings can be large; an effect the other way counts as inactive or inconclusive. Potency is read from the fitted curve at half-maximal effect.

SMILES	ALOX12 inh	G9a inh	VDR inh	Sfp inh	GRP78 ERSR act
COc1ccccc1C1CC(=O)Oc2cc3c(cc21)OCO3 (centres undefined)	/	35.5µM*	?	-17.8%	-0.9%
Cc1ccccc1C(=O)Nc1nnc(S(=O)(=O)N(C)Cc2ccco2)s1	0.0%	?	?	44.7µM*	-2.3%
CN(CC(=O)N(C)C1CCCCCC1)c1ncnc2nc[nH]c12	22.0%	/	/	/	/
COc1ccc(C(=O)/C=C/Nc2ccc(S(=O)(=O)Nc3cccc(C(C)=O)c3)cc2)cc1	-19.0%	?	-21.3%	-0.2%	-1.4%
Cn1c(N2CCCCCC2)nc2c1c(=O)n(Cc1ccccc1)c(=O)n2C	-7.0%	/	/	/	/
CCOC(=O)c1c(C)oc2ncnc(N3CCN(c4ccccc4)CC3)c12	-8.8%	-10.8%[59 µM]	6.4%	/	-3.6%
O=C(NCc1ccco1)c1ccc(-c2ccc(Cl)cc2)o1	-19.2%	50.1µM*	10.5%	11.6%	8.5%
CN=c1scc(-c2ccccc2Br)n1/N=C/c1ccc[nH]1	/	12.6µM*	/	-20.7%	/
Cc1cc(C(=O)COC(=O)c2ccco2)c(C)n1Cc1ccco1	-5.5%	?	-12.9%	-4.9%	-8.1%
CN1/C(=C\C(=S)NC(=O)c2ccccc2Cl)C(C)(C)c2ccccc21	25.1µM*	35.5µM*	16.3%	?	1.7%
CC(C)=C1C2CCC1C(C(=O)Nc1cc(C)cc(C)c1)C2C(=O)O (centres undefined)	?	39.8µM*	-7.7%	-18.3%	-2.4%
CCOc1ccc2nc3cc(N)ccc3c(N)c2c1	/	?	12.6µM*	-25.5%	-3.2%
Cc1ccc(-n2c(C)c3c(C)nnc(C)c3c2C)cc1C	46.0%	12.5%[12.7 µM]	29.8%	?	3.0%
CCCNC(=O)c1ccc(NC(=O)Nc2ccccc2)cc1	46.1%	/	/	/	/
Cc1ccc(/C=C/C(=O)OCC(=O)NC(=O)NCc2ccccc2)cc1	8.4%	26.5%[12.7 µM]	7.4%	/	-8.0%
CC(C)c1ccc(N2C(=O)/C(=C/N(C)C)SC2=S)cc1	?	50.1µM*	-20.0%	27.8%	-0.8%
Cc1nc(C(=O)O)c(C(=O)O)nc1C	-36.6%	/	/	/	/
N#CC(=C=[N-])c1nc2ccccc2nc1-[n+]1cccc(NC(=O)c2ccccc2)c1	-25.3%	-4.1%	-13.5%	8.91µM*	-3.0%
Cc1nc(SCC(=O)NCc2ccc(S(=O)(=O)N3CCOCC3)cc2)n(C2CCCC2)c1C	-4.7%	/	/	/	/
Clc1ccc(C2Cn3nnc(-c4nc(C5CC5)no4)c3CO2)cc1 (centres undefined)	45.4%	/	/	/	/
COC(=O)[C@H](CCSC)NC(=O)NCCc1ccccc1F	12.0%	11.1%[59 µM]	-0.7%	15.6%	0.8%
CCOc1ccc(OCCCC(=O)N(C)CC(=O)Nc2ccc(N3CCOCC3)cc2)cc1	-11.6%	35.5µM*	1.8%	/	-1.7%
CCOc1ccccc1C(=O)NCC(=O)N(C)CC(=O)Nc1ccc(N2CCOCC2)cc1	10.3%	/	/	/	-4.1%
CC(C)(C)NC(=O)CN(Cc1ccc2c(c1)OCO2)C(=O)CCC(=O)Nc1nccs1	-0.6%	39.8µM*	18.6%	-1.5%	-4.5%
CN1CCC(=NNC(=O)C(=O)Nc2cccc(Br)c2)CC1	-1.1%	-4.9%[59 µM]	70.8µM*	12.1%	-2.4%
SMILES	ALOX12 inh	G9a inh	VDR inh	Sfp inh	GRP78 ERSR act
Cc1cc(C)nc(NS(=O)(=O)c2ccc(Br)s2)c1	?	50.1µM*	-9.5%	?	-4.6%
CCc1sc(C(=O)N(CCCOC)c2c(N)n(CC(C)C)c(=O)[nH]c2=O)cc1C	0.0%	0.794µM*	-24.6%	/	-3.4%
CS(=O)(=O)Cc1nc2ccccc2oc1=O	-2.7%	39.8µM*	7.2%	?	2.2%
CCOC(=O)c1cc(-c2ccccc2C)nn1Cc1cc(CC)no1	7.94µM*	24.9%[2.33 µM]	-0.5%	/	5.5%
c1ccc2c(c1)nc(-c1ccncc1)n2CCNc1nc(CN2CCCCC2)cs1	0.8%	50.1µM*	-2.5%	-19.9%	-4.3%
COc1ccccc1Nc1nc(NCCCN(C)C)nc(N)c1[N+](=O)[O-]	-13.4%	50.1µM*	-6.9%	-27.1%	-5.9%
COc1ccc(NC(=O)c2c(NCc3ccc(C)o3)sc3c2CCC(C)C3)cc1 (centres undefined)	3.1%	8.91µM*	?	/	-0.3%
CC(C)Cc1nc(NCCN2CCOCC2)c(C#N)c2c1CCCC2	3.0%	/	/	/	/
CN(C)S(=O)(=O)c1ccc(NC(=S)NC(=O)c2cccs2)cc1	?	-0.9%	-12.7%	31.6µM*	-0.8%
CCNC(=S)Nc1ccc(OCC)cc1	-20.7%	26.1%[59 µM]	-10.7%	14.2%	0.4%
C=C1C(=O)C=C2CN(C(=O)c3ccccc3)[C@@](Cc3ccc(F)cc3)(C(=O)OC)[C@@H]12	/	8.91µM*	?	10µM*	-11.6%
CCN(CC)C(=O)c1sc(NC(=O)C(C)Sc2nc(-c3ccccc3)cc(C(F)(F)F)n2)c(C(=O)OC)c1C (centres undefined)	-26.7%	3.55µM*	35.5µM*	/	-4.0%
CN(C)CCCN1C(=O)C(=O)/C(=C(/O)c2ccccc2)C1c1ccccn1 (centres undefined)	/	-64.7%	/	7.0%	/
Cc1ccc(/C([O-])=C(/C(=S)NCc2ccco2)[n+]2ccccc2)cc1	/	2.51µM*	/	?	/
Cc1oc(-c2cccs2)nc1C(=O)N1CCC(NC(=O)C2CC2)CC1	0.7%	/	/	/	/
Cc1cc2nc3c(nc2cc1C)C(O)=C3O	?	-110.9%	-19.5%	79.4µM*	-3.7%
COc1ccc(Nc2nc(-c3ccc4c(c3)NC(=O)CO4)cs2)cc1	?	44.7µM*	-12.3%	-11.8%	4.4%
O=C(COc1cccc(-c2nnc3n2CCCC3)c1)N1CCN(c2ccccc2F)CC1	-4.8%	/	/	/	/
CCN(CC)S(=O)(=O)c1ccc(N2CCCC2)c(NS(=O)(=O)c2ccc3ccccc3c2)c1	-35.0%	/	/	/	/
Cc1nc(NS(=O)(=O)c2ccccc2)sc1C(=O)NN	0.2%	-0.3%[12.7 µM]	9.0%	-16.8%	2.7%
Cc1occc1C(=O)Nc1nc(CC(=O)Nc2ccc3c(c2)CCC3)cs1	-16.7%	/	/	/	/
FC(F)(F)c1nc2ccccc2n1CCNc1nc(CN2CCCCC2)cs1	-1.9%	44.7µM*	-1.3%	4.3%	-2.2%
COc1ccc(-c2ccc3c(c2)[C@@H]2C[C@H](N(C)C(=O)C(C)(C)C)[C@H]([C@H](C)O)C(=O)N2CC3)cc1	11.2µM*	/	-4.7%	/	-2.1%
COC(=O)C1=CN(c2ccc(OC)cc2)C=C(C(=O)OC)C1c1ccc(C)c([N+](=O)[O-])c1	-29.1%	-3.2%[59 µM]	-19.2%	10.2%	-3.6%
NC(=O)c1cccnc1OC1CCN(CCc2ccccc2)CC1	6.4%	/	/	/	/
SMILES	ALOX12 inh	G9a inh	VDR inh	Sfp inh	GRP78 ERSR act
O=C1CCC/C(=N/NC(=O)c2ccc(CSc3ccc(Cl)cc3)cc2)C1	-26.0%	/	/	/	/
CC(C)(C)NC(=O)CSc1nc(Cc2ccccc2)nc2ccccc12	1.0%	3.0%	-13.9%	16.1%	-4.2%
CC(C)(C)NC(=O)CNc1nc(-c2ccncc2)nc2ccccc12	14.1%	/	/	/	/
O=C(CS)Nc1ccc2ccccc2c1	6.1%	15.4%	79.4µM*	?	9.0%
CC(C)c1nc2c(NC(=O)c3cccc(Br)c3)cccn2n1	50.2%	/	/	/	/
Cc1cccc(NS(=O)(=O)c2ccc(Br)s2)n1	?	?	-11.8%	11.0%	-5.4%

Assay outcomes (PubChem BioAssay)
